ROMK primary: modulators of human ROMK potassium channel; P48048; Tet-inducible ROMK, thallium flux fluorescence; actives lie on both sides; 2% of 130,000 active; AID 1918; B-score at 10 µM;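 active means signal ratio slope over the read window, or its plate-corrected B-score, at least 3 SD from the plate mean, either direction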;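 further: B-score of the F/F0 ratio slope over 7 to 12 s after thallium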
S1P4 agonist: human S1P4 receptor agonism | O95977 | S1P4-expressing cell line, agonist reporter assay | activation, % at 4.98 µM | 0.35% of 220,000 active | AID 1509; in the data active means activation above about 11%
RAM inhibit: yeast RAM network inhibition; S. cerevisiae dse1pr::URA3 reporter, 5-FOA growth OD615, 2 d; analog-sensitive cbk1-as2 kinase mutant strain; inhibition, % at 50 µM; 1.8% of 190,000 active; AID 868;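 active means inhibition above a set limit, 3 SD over mean compound inhibition, cut at about 8.4% in these data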;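 further: inhibition rescues growth on 5-FOA so higher OD means more RAM inhibition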
KCC2 mod: modulators of human KCC2 chloride dependent transport. Q9H2X9. KCC2 cells, thallium flux FluoZin-2 fluorescence. B-score of Tl+ flux slope (higher = more flux/activation; lower = inhibition) at 10 µM. 2.2% of 190,000 active. AID 1456;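 active means thallium flux slope and its plate-corrected score both differing from the plate sample mean at a set confidence after two filtering rounds, in either direction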;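 further: slope of fluorescence scaled to starting intensity during 10 to 20 s after thallium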
S1P3 antag: blocks the human S1P3 receptor; inhibition, % at 4.98 µM; 0.27% of 170,000 active; AID 485; CHO S1P3 NFAT-BLA reporter, FRET fluorescence, antagonist mode;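 active means inhibition above the plate cutoff, the mean inhibition of test wells on that plate plus 3 SD, cut at about 28% in these data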;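 further: cells challenged with S1P at its EC80 of 0.8 µM; blue over green emission ratio from cleaved BLA substrate after 4 h stimulation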
S1P4 antag: blocks the human S1P4 receptor. O95977. inhibition, % at 4.98 µM. AID 1510. S1P4-expressing cells, antagonist mode, reporter read-out. 0.26% of 220,000 active; in the data active means inhibition above about 29%
RAM 5-FOA: RAM network inhibitors in efflux-deficient yeast; shares compounds with RAM inhibit; S. cerevisiae efflux-deficient reporter strain, 5-FOA growth OD615, 2 days; max inhibition, %; 1,200 tested, under 10 active; call rule not given here
Large screens that a line does not name were inactive (follow-up assays come after a bar, where shown). In the library only some 5.1% were active in any assay of this set; here they are far more common.

CCCCC1S/C(=N/N=C/c2ccc(OC)cc2)N(Cc2ccc(OC)cc2)C1=O (stereo unspecified)	RAM inhibit 14 (no result: ROMK primary, S1P3 antag) | RAM 5-FOA inactive
CC(C)(O)C#Cc1ccc(C(=O)NCc2ccccc2)s1	none (no result: ROMK primary, RAM inhibit, S1P3 antag)
O=C(O)CCNS(=O)(=O)c1ccc2ccccc2c1	none (no result: S1P3 antag)
CC(C)COc1ccc(/C=C2/Sc3ccccc3C2=O)cc1	RAM inhibit 20.9 (no result: ROMK primary, S1P3 antag) | RAM 5-FOA inactive
COc1ccc(CC(=O)Nc2ccc(-c3nnc(-c4ccccc4)o3)cc2)cc1OC	none (no result: ROMK primary)
O=C(/C=C/c1ccc(N2CCCCC2)c([N+](=O)[O-])c1)c1ccc(S(=O)(=O)N2CCCC2)cc1	RAM inhibit 12 | RAM 5-FOA inactive
CC(=O)NCC1CCCN(Cc2cn(-c3ccccc3)nc2-c2ccc3c(c2)OCO3)C1 (stereo unspecified)	none (no result: ROMK primary)
O=C(Nc1ccc2snnc2c1)N1CCCCC1	none
CCOC(=O)c1c(NC(=O)CSc2nncs2)sc(C)c1-c1ccccc1	RAM inhibit 13.0 | RAM 5-FOA inactive
Cc1c(C(=O)N2CCc3ccccc3C2)oc2ccc(S(=O)(=O)N3CC(C)CC(C)C3)cc12 (stereo unspecified)	RAM inhibit 11.7 | RAM 5-FOA inactive
CC(C)CCN1CCN(Cc2cccc3cccnc23)CC1CCO (stereo unspecified)	none
COc1ccccc1OCCNS(=O)(=O)c1ccc2oc3ccccc3c2c1	RAM inhibit 14.6 | RAM 5-FOA inactive
CC(Nc1ccccc1)c1cc(Cl)ccc1O (stereo unspecified)	none (no result: S1P3 antag)
COC(=O)/C(=C/c1c[nH]c2ccccc12)NC(C)=O	none
CC(C)CCN(C(=O)Cc1ccc(Cl)c(Cl)c1)c1c(N)n(Cc2ccccc2)c(=O)[nH]c1=O	none
O=C(CSc1ccc(Br)cc1)Nc1ccccc1Oc1ccccc1	RAM inhibit 11.5 | RAM 5-FOA inactive
COc1ccc(/C=C(\C#N)C(=O)NCCc2ccccc2)cc1OCc1ccccc1	RAM inhibit 18 | RAM 5-FOA inactive
CCOC(=O)/C(C#N)=C(C)/C=C1\Sc2ccccc2N1CC	RAM inhibit 22 | RAM 5-FOA inactive
CCNC(=O)CSc1nnc(-c2cc(-c3ccc(Cl)cc3)nc3ccccc23)o1	none (no result: ROMK primary)
N/C(=N\OC(=O)/C=C/c1ccccc1Cl)c1ccncc1	none
Cc1oc2ccc(OC(=O)COc3c(F)c(F)c(F)c(F)c3F)cc2c1C(=O)OC(C)C	RAM inhibit 13 | RAM 5-FOA inactive
Cc1cccc(C(=O)N2CCC(=O)N(C(COCc3ccccc3)Cc3ccccc3)CC2)c1 (stereo unspecified)	none
O=C(COc1ccccc1)OC(C(=O)c1ccccc1)c1ccccc1 (stereo unspecified)	RAM inhibit 12.4 (no result: ROMK primary) | RAM 5-FOA inactive
O=C(CCCNC(=O)/C(=C\c1ccc(F)cc1)NC(=O)c1ccccc1)OCc1ccccc1	none (no result: ROMK primary, S1P3 antag)
NC(=O)/C(=C\c1ccccc1)NC(=O)/C=C/c1ccccc1	none
COc1ccc(NC(=O)C2CCCN(S(=O)(=O)c3cccc4nonc34)C2)cc1OC (stereo unspecified)	none
CCCCCc1c2c(cc(O)c1C(=O)O)OC(=O)c1c(cc(OC)cc1C(=O)CCCC)O2	RAM inhibit 13.3 (no result: ROMK primary) | RAM 5-FOA inactive
Cc1cc(NC(=O)CCSc2ccccc2)ccc1Br	RAM inhibit 14 | RAM 5-FOA inactive
COc1cccc(C(=O)/C=C/c2ccc(N3CCCCC3)c([N+](=O)[O-])c2)c1	RAM inhibit 19 | RAM 5-FOA inactive
CCO[C@@H]1OC(C(=O)N2CCOCC2)=C[C@H](c2ccccc2)[C@H]1CCCO	none (no result: ROMK primary)
CC(C)N1CCN(Cc2ccc(-c3ccccc3Cl)o2)CC1CCO (stereo unspecified)	none
Cn1c(Cl)c(C(=O)Nc2ccc(Cl)cc2)c2ccccc21	none (no result: ROMK primary, KCC2 mod, S1P3 antag)
O=C(O)COc1ccccc1/C=N/NC(=O)c1cc(-c2ccc(Cl)cc2)nc2ccccc12	none (no result: ROMK primary, RAM inhibit)
N#CCc1ccc(NS(=O)(=O)c2ccc(C3CCCCC3)cc2)cc1	RAM inhibit 11 | RAM 5-FOA inactive
O=C(Nc1cccc2ccccc12)OCc1cncs1	none
CCN(CC)c1ccc(N=Cc2ccc(N(CC)CC)cc2O)cc1	none (no result: ROMK primary, KCC2 mod, S1P3 antag)
Cc1ccc(C(=O)NC(NC(=O)c2ccc(C)cc2)c2cccc([N+](=O)[O-])c2)cc1	none (no result: ROMK primary)
CCOc1ccc(NS(=O)(=O)c2ccc(NC(=S)NC(=O)CC(C)C)cc2)cc1	RAM inhibit 12 (no result: S1P3 antag) | RAM 5-FOA inactive
CCN(CC)CCNC(=O)/C(=C/c1cn(C)c2ccccc12)NC(=O)c1ccc(OC)c(OC)c1	none (no result: ROMK primary, RAM inhibit)
CCN(CC)S(=O)(=O)c1ccc(N2CCN(c3cccc(OC)c3)CC2)c([N+](=O)[O-])c1	RAM inhibit 13 | RAM 5-FOA inactive
O=C(CCN1CCC(c2cccs2)=N1)c1cccs1	none (no result: ROMK primary, RAM inhibit, KCC2 mod)
O=C(/C(=N/N=C/c1ccc(O)c(O)c1O)c1ccccc1)c1ccccc1	RAM inhibit 17.0 | RAM 5-FOA inactive
COc1ccc(OC2C(=O)N(Cc3ccc4c(c3)OCO4)C2c2cccs2)cc1 (stereo unspecified)	RAM inhibit 13 (no result: ROMK primary, S1P3 antag) | RAM 5-FOA inactive
O=C(O)CCN1C(=O)/C(=C/c2cn(-c3ccccc3)nc2-c2cccs2)SC1=S	RAM inhibit 12 | RAM 5-FOA inactive
Cc1ccc(/C=C/c2ccc(=O)n(Cc3ccccc3Cl)n2)cc1	RAM inhibit 13 (no result: ROMK primary, KCC2 mod, S1P3 antag) | RAM 5-FOA inactive
CCCC1S/C(=N/N=C/c2ccc(OC)cc2)N(Cc2ccc(OC)cc2)C1=O (stereo unspecified)	RAM inhibit 13 (no result: ROMK primary, KCC2 mod, S1P3 antag) | RAM 5-FOA inactive
CC(C)CC(=O)NC(=S)Nc1nc(-c2ccccc2)cs1	RAM inhibit 13 | RAM 5-FOA inactive
COc1ccccc1S(=O)(=O)CC(O)COc1ccc(F)cc1Cl (stereo unspecified)	none
COc1ccc(C(=O)O/N=C/c2c(C(F)(F)F)nn(C)c2SCc2ccccc2Cl)cc1	RAM inhibit 12 (no result: ROMK primary, S1P3 antag) | RAM 5-FOA inactive
O=C(COC(=O)c1cc(-c2cccc(Br)c2)nc2ccccc12)NCC1CCCO1 (stereo unspecified)	RAM inhibit 15 | RAM 5-FOA inactive
Cc1ccc(N(CC(=O)Nc2ccccc2-c2ccccc2)S(=O)(=O)c2ccccc2)c(C)c1	none
CC(C)(C)NC(=O)C(c1ccc(O)cc1)N(C(=O)Cn1nnc(-c2ccc(F)cc2)n1)c1ccccc1F (stereo unspecified)	none
Cc1ccc(O)c(-c2cc(-c3cccc(Br)c3)n[nH]2)c1	RAM inhibit 12 | RAM 5-FOA inactive
COc1cc(CNC(=O)c2cccc(COc3ccc(Cl)cc3)c2)cc(OC)c1	RAM inhibit 12 (no result: ROMK primary) | RAM 5-FOA inactive
NC(=O)NC(=O)COC(=O)[C@H](Cc1ccccc1)NC(=O)c1cccs1	none

Bioassay records: PubChem BioAssay, several laboratories
